For 47 compounds, inhibition results are on record in PubChem BioAssay AID720554 (ICCB-Longwood Screening Facility, Harvard Medical School, 2013).

Test [1] in a line: BmaI1 acyl-homoserine lactone synthase inhibition – biochemical, fluorescence intensity, with counterscreen (AID 720554). The settings on record: BmaI1 enzyme assay, measured here: counterscreen fluorescence % control, concentration not given here.
In test [2] the test system is acyl-homoserine lactone synthase BmaI1 (Burkholderia mallei ATCC 23344). The description is as above. The settings on record: BmaI1 enzyme assay, stronger effect = higher value, concentration not given here.

Broadly, the inhibition is the change of the read-out against control, counted positive when it falls.

In all, about 12,000 compounds went through this assay and about 45 (0.4%) were called active. Rule as the data show it: active = inhibition mostly above about 83% (no sharp cut-off); inactive = mostly below about 52%. Many of the other results were omitted from the sample, so actives are more common in it than they were.

In the case of `COC(=O)COc1ccc2ccc(=O)oc2c1`, the inhibition in test [1] was -9.5%; in test [2] it was -8% (inactive).
For the compound `S=c1[nH]c(-c2ccccc2)cn1/N=C/c1ccc2c(c1)OCCO2`, the inhibition was 41.5% in test [1] and 94% (inactive) in test [2].
`O=C1CCc2ccccc2N1`: the values for the inhibition in test [1] and in test [2] were -5% and -11% (inactive), respectively.
On the same counts, the results for `Oc1c(C(Nc2ccccn2)c2cccnc2)ccc2cccnc12` (centres undefined) are -15% and 14% (inactive).
`Cc1ccc(C2=NN(C(=O)CSc3ccc4c(c3)OCCO4)C(c3ccco3)C2)cc1` (centres undefined): the inhibition was 0% in test [1] and 7.5% (inactive) in test [2].
Taken in the same sequence, the figures for `CC(C)CNCC(=O)Nc1ccc(S(N)(=O)=O)cc1` were -1.5% and 6.5% (inactive).
As for `Cc1ccc(NNC(=S)NCC2CCCO2)c(C)c1` (centres undefined), the inhibition in test [1] was 6.5%; in test [2], 10% (inactive).
For the compound `CN1/C(=C\C=Nc2ccccc2N)C(C)(C)c2ccccc21`, the inhibition is -25% in test [1] and -9% (inactive) in test [2].
Turning to `COC(=O)C1=C(C)NC(C)=C(C(=O)OC)C1C(=O)OCC(=O)Nc1cccc2nsnc12`, the inhibition in test [1] was -2%; in test [2] it was -15% (inactive).
On to `CN(C)S(=O)(=O)c1cccc(-c2nnc3n2N=C(c2cccs2)CS3)c1`, for which the inhibition is -1% in test [1] and 87.5% (active) in test [2].
On to `CC(C)(C)c1ccc(C(=O)NCCc2ccccn2)cc1`, for which the inhibition in test [1] was 2%; in test [2] it was 5.5% (inactive).
Turning to `COc1ccc(C(=O)Nc2nccs2)c(F)c1`, the inhibition in test [1] is 6.5%; in test [2] it was 9.5% (inactive).
`Oc1ccc(/C=N/NC(=S)Nc2ccc(Cl)cc2Cl)c(O)c1O`: the results for the inhibition in test [1] and in test [2] were 15.5% and 84% (active), respectively.
Taken in the same sequence, the figures for `CC(Sc1nnnn1-c1ccc(O)cc1)C(=O)c1ccccc1` (centres undefined) were 2.5% and 8.5% (inactive).
Taken in the same sequence, the figures for `COc1ccc2c(Cl)c(-c3nnc4n3CCC4)sc2c1` were -3.5% and 6.5% (inactive).
Take `COC(=O)c1cnc(N)s1`: the inhibition in test [1] is 5%; in test [2], 17% (inactive).
Take `Cc1ccc(Cn2c(=S)[nH]c3ccccc32)cc1`: the results for the inhibition in test [1] and in test [2] were 3% and 97% (active), respectively.
On the same counts, the results for `O=C(CCc1nc2ccccc2o1)Nc1cccc(-n2cnnn2)c1` are 6.5% and 16.5% (inactive).
`FC(F)(F)c1cnc(NNC(=S)NCC2CCCO2)c(Cl)c1` (centres undefined): the results for the inhibition in test [1] and in test [2] were -1% and 51.5% (inactive), respectively.
On to `Cc1csc(SCC(=O)c2ccc(S(=O)(=O)N3CCCCC3)cc2)n1`, for which the inhibition in test [1] is 21.5%; in test [2], 58.5% (inactive).
Regarding `CC(=O)Nc1ccc(/C=N/n2cc(-c3ccccc3)[nH]c2=S)cc1`, the values for the inhibition in test [1] and in test [2] were 13.5% and 90% (active), respectively.
For the compound `COc1ccccc1C(=O)CSc1cccc[n+]1[O-]`, the inhibition was 10% in test [1] and 57% (inactive) in test [2].
As for `Cc1ccc(Cl)cc1N1CCN(Cn2sc3ccccc3c2=O)CC1`, the inhibition in test [1] is 8.5%; in test [2], 77% (inactive).
Consider `COC(=O)c1c(C)oc(C)c(C(=O)OC)c1=O`, for which the inhibition in test [1] is 2.5%; in test [2], 1.5% (inactive).
On the same counts, the results for `NC(=S)Cc1nc2ccccc2[nH]1` are 27% and 98% (active).
Take `CCOC(=O)C(Sc1n[nH]c(N)n1)c1ccccc1` (centres undefined): the inhibition was 13.5% in test [1] and 15.5% (inactive) in test [2].
Turning to `Cc1cc(C)n(-c2ccc(C(=O)OCC(=O)NCC3CCCO3)cc2)n1` (centres undefined), the inhibition in test [1] was 9%; in test [2], 8% (inactive).
In the case of `CCn1c(Cn2cc(S(=O)(=O)N3CCCC3)ccc2=O)nc2cc(S(=O)(=O)N(C)C)ccc21`, the inhibition in test [1] is 1%; in test [2] it was 8.5% (inactive).
Turning to `CC1(C)C(=O)Nc2ccccc2N1C(=O)CSc1ncnc2ccccc12`, the figures for the inhibition in test [1] and in test [2] were 10.5% and 18.5% (inactive), respectively.
With `COc1ccc(COC(=O)c2cc(O)c3ccccc3c2O)cc1F`, the inhibition in test [1] is 19.5%; in test [2], 84.5% (active).
With `Cn1c(-c2ccco2)n[nH]c1=S`, the inhibition in test [1] is 80%; in test [2], 96.5% (inactive).
Turning to `Cc1ccccc1-n1cc[nH]c1=S`, the values for the inhibition in test [1] and in test [2] were 4.5% and 23.5% (inactive), respectively.
For the compound `Cc1ccc2nc(N3CCCC3)nc(-c3ccccc3)c2c1`, the inhibition is 2.5% in test [1] and 3% (inactive) in test [2].
`Cc1ccc(NC(=O)Nc2ccc(N(C)C)cc2)cc1`: the inhibition in test [1] is 3.5%; in test [2], 98.5% (active).
Consider `COc1ccc2c(CN3CC=C(c4ccccc4)CC3)cc(=O)oc2c1`, for which the values for the inhibition in test [1] and in test [2] were 8% and 4.5% (inactive), respectively.
Take `CC1Sc2ccc(C(=O)Oc3ccc4c(c3)OCO4)cc2NC1=O` (centres undefined): the inhibition was 2% in test [1] and 35.5% (inactive) in test [2].
On to `CCc1ccc(C2=Nn3c(nnc3-c3cccc(S(=O)(=O)N(CC)CC)c3)SC2)cc1`, for which the values for the inhibition in test [1] and in test [2] were 3% and 21% (inactive), respectively.
On to `CCn1c(C)nc2cc(C#N)ccc21`, for which the figures for the inhibition in test [1] and in test [2] were 6% and 8% (inactive), respectively.
In the case of `CCOc1ccc(O)c(C=NC2CCCC2)c1`, the inhibition was 2.5% in test [1] and 2.5% (inactive) in test [2].
Take `CCN(CC)S(=O)(=O)c1ccc2c(c1)CCCN2`: the inhibition in test [1] is -4%; in test [2], 18% (inactive).
Consider `O=C1CCC(C(=O)NC2CCCCCC2)=NN1`, for which the inhibition in test [1] is 11%; in test [2] it was 18.5% (inactive).
On to `CN(C)Cc1ccccc1C#N`, for which the inhibition in test [1] was 1%; in test [2], -3.5% (inactive).
`CCC(C)N=C1NC(=O)C(CC(=O)NCc2ccccc2)S1` (centres undefined): the values for the inhibition in test [1] and in test [2] were 8.5% and 10.5% (inactive), respectively.
On the same counts, the results for `CS(=O)(=O)CCC1NC(=O)NC1=O` (centres undefined) are 2.5% and 10.5% (inactive).
For the compound `O=C1Cc2ccccc2C(=O)N1`, the inhibition is 7% in test [1] and 99.5% (active) in test [2].
Take `Cn1c(=S)[nH]c2ccccc21`: the figures for the inhibition in test [1] and in test [2] were 5% and 51.5% (inactive), respectively.
As for `Cc1ccccc1N1C(=O)C=CC1=O`, the inhibition in test [1] is 4%; in test [2], 82% (active).
